Several values for one entry are separate records, joined by “and”; a condition that tells them apart may be missing. Equal entries are not always repeated. The whole screen tested about 69,000 compounds, of which about 2,600 (3.8%) were called active. Only a selection was taken, and actives are over-represented in it overall. A number with no mark means an inactive call. Rule as the data show it: active = activity change below about -70% (passing the limit was not always enough); inconclusive = no clear call, values can overlap the other calls.

This assay is described as follows: inhibitors of Toxoplasma growth in IFN-γ-primed hosts – cell-based, primary screen (AID 1259416).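 Also: host cells are HeLa cells infected with Toxoplasma gondii.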 The following applies: Toxoplasma gondii growth in IFN-gamma-treated host cells; stronger effect = lower value; concentration not given here.
As to `C[C@H](CO)N1C[C@H](C)[C@@H](CN(C)Cc2ccncc2)OCCCC[C@H](C)Oc2ccc(NS(=O)(=O)c3ccc(Cl)cc3)cc2C1=O`, the activity change, negative = inhibition is -94.1% (active).

With `COc1ccc(CN2C(=O)CO[C@H]3CN(C(=O)NC4CC4)C[C@@H]32)cc1`, the activity change, negative = inhibition is 15.8%.

`CCCCc1ccc(S(N)(=O)=O)cc1`: the activity change, negative = inhibition is -51.9%.

Turning to `O[C@@H]1CNCC[C@H]1CNCc1cccc(Oc2cccc(C(F)(F)F)c2)c1`, the activity change, negative = inhibition was -100% (active).

Consider `Cc1nc(SCc2nc(C(c3ccccc3)c3ccccc3)no2)[nH]c(=O)c1C`, for which the activity change, negative = inhibition is -95.3% (active).

For the compound `CC(Cc1ccco1)NC(=O)c1nc(Nc2ccccc2)c2ccccc2n1` (stereo unspecified), the activity change, negative = inhibition is -47%.

As for `C[C@@H]1CN([C@H](C)CO)C(=O)c2cc(NC(=O)NC3CCCCC3)ccc2O[C@@H](C)CCCCO[C@H]1CN(C)S(C)(=O)=O`, the activity change, negative = inhibition was -35.8%.

`CCn1c(=O)c(-c2nc(-c3ccc(F)c(Cl)c3)no2)c(O)c2ccccc21`: the activity change, negative = inhibition is -48.5%.

Consider `Cc1cccc(C)c1-c1c(-c2ccccc2)ncn1CCCCN`, for which the activity change, negative = inhibition is -13.6%.

For the compound `O=C(C1CCOCC1)N1CC(=O)N2[C@H](CO)[C@H](c3ccc(C#CC4CCCCC4)cc3)[C@H]2C1`, the activity change, negative = inhibition is 19.2%.

Take `COc1ccc(Cl)cc1S(=O)(=O)N1CCC(c2nc(C(=O)N(C)C)c(C)o2)CC1`: the activity change, negative = inhibition is -56%.

Regarding `Cc1cccc(Nc2nc(C(=O)Nc3cccc(Cl)c3C)nc3ccccc23)c1`, the activity change, negative = inhibition was -75.4% (active).

Take `O=C1CCCN1CC1CN(Cc2ccccn2)Cc2nccn2C1` (stereo unspecified): the activity change, negative = inhibition was -70.8% (active).

`COc1ccc(S(=O)(=O)Nc2ccc3c(c2)C(=O)N([C@@H](C)CO)C[C@@H](C)[C@H](CN(C)Cc2ccc(C(F)(F)F)cc2)OCCCC[C@@H](C)O3)cc1`: the activity change, negative = inhibition is -112% (active).

Regarding `CC(C(=O)NC1CC1)N1CCc2[nH]nc(-c3ccc(-c4ccccc4)cc3)c2C1` (stereo unspecified), the activity change, negative = inhibition is 13.6%.

On to `CC1CCCCC12NC(=O)N(CC(=O)N1CCN(Cc3ccccn3)CC1)C2=O` (stereo unspecified), for which the activity change, negative = inhibition was 13.9%.

Turning to `Cc1ccccc1NC(=O)c1ccc2ccc(N3CCN(CC4CC4)CC3)n2c1`, the activity change, negative = inhibition was 2.07%.

Take `Cc1ccc(Nc2nc(C(=O)Nc3ccc(Cl)cc3F)nc3ccccc23)cc1`: the activity change, negative = inhibition was 4.67%.

Consider `CS(=O)(=O)N1CCO[C@H]2[C@@H](OCc3cccnc3)CC[C@H]21`, for which the activity change, negative = inhibition was 37.3%.

For the compound `Cc1nc(C)c(S(=O)(=O)NC(CCN2CCOCC2)c2ccccc2)s1` (stereo unspecified), the activity change, negative = inhibition was 12.7%.

Turning to `Cc1cc(C(=O)N2CCCC(N(C)C)CC2)sc1C` (stereo unspecified), the activity change, negative = inhibition is 8.26%.

Regarding `CCOC(=O)N1CCC(NCc2ccccc2-n2ccnc2C)CC1`, the activity change, negative = inhibition is 4.98%.

Regarding `Cc1nc2nc(Cc3ccc(Cl)cc3)[nH]n2c(=O)c1Cc1ccccc1`, the activity change, negative = inhibition is 4.81%.

As to `O=C(CCn1cnnn1)NCc1cnn2ccccc12`, the activity change, negative = inhibition is 1.34%.

On to `C[C@@H]1CN([C@H](C)CO)C(=O)c2c(c3ccccc3n2C)-c2ccccc2CO[C@H]1CN(C)C(=O)[C@@H](Cc1ccccc1)N(C)C`, for which the activity change, negative = inhibition is -51.4%.

As to `CCOCCn1nc(C)cc1C(=O)N1CCCC2(CNC(=O)O2)C1` (stereo unspecified), the activity change, negative = inhibition is -0.947%.

For `COc1ccccc1NC(=O)c1nnn(Cc2nc(-c3ccc(C)cc3)oc2C)c1C`, the activity change, negative = inhibition is -82.9% (active).

`CC(C)c1cc(CN(C)C(=O)c2ccc(C#CC(C)(C)O)o2)on1`: the activity change, negative = inhibition was 1.77%.

`CC[C@H]1CN(C(=O)CCc2cnccn2)CC[C@@]1(C)O`: the activity change, negative = inhibition was -44.1%.

For `CCC(NC(=O)CCNC(=O)c1ccccc1F)c1cccs1` (stereo unspecified), the activity change, negative = inhibition was 98.8%.

`C=CCOCC12CCCOC1CCN(S(=O)(=O)c1cccnc1)C2` (stereo unspecified): the activity change, negative = inhibition is 40.1%.

For `CC(=O)Nc1ccc(Nc2nc(-c3nnc(-c4cccc(C)c4)o3)nc3ccccc23)cc1`, the activity change, negative = inhibition is 494%.

`CC(=O)c1cnc2ccc(-c3cc(Cl)c(O)c(Cl)c3)nc2c1NC1CCC(CN(C)C)CC1` (stereo unspecified): the activity change, negative = inhibition was -75.6% (active).

`CN(C(=O)Nc1ccc(Cl)cc1)n1cnc2ccccc2c1=O`: the activity change, negative = inhibition is -50.7%.

With `COc1cccc(C2=NN(C(=O)C(C)C)C(O)(C(F)(F)F)C2)c1` (stereo unspecified), the activity change, negative = inhibition was -0.0765%.

As to `COc1ccccc1-n1cc(CNC(=O)c2ccc(=O)n(C)c2)cn1`, the activity change, negative = inhibition was 1.65%.

As for `Cc1ccc(C(=O)NC(=S)Nc2cccc(NC(=O)c3ccccc3)c2)cc1C`, the activity change, negative = inhibition was -63.6%.

Consider `CC(C)c1cc(C(=O)NCCCc2nc3ccccc3n2C)n(C)n1`, for which the activity change, negative = inhibition was -0.0637%.

Turning to `CNc1cc(-c2cc(C(C)C)nc(C(F)(F)F)n2)c2cc[nH]c2n1`, the activity change, negative = inhibition is -83.6% (active).

In the case of `COc1ccc(S(=O)(=O)N2CCOCC2)cc1NC(=O)COc1ccccc1`, the activity change, negative = inhibition is -52.6%.

Consider `CCN(CC)Cc1cnc2n1CCN(Cc1csc(C)n1)CC2`, for which the activity change, negative = inhibition is 4.3%.

Consider `Clc1ccc(C(Cn2ccnc2)OCc2ccsc2Cl)c(Cl)c1` (stereo unspecified), for which the activity change, negative = inhibition was -59.6% and 3.6%.

Turning to `CCCCCC(O)c1cccc(OCc2ccc3ccccc3n2)c1` (stereo unspecified), the activity change, negative = inhibition was 74.5% and 28.6%.

In the case of `COc1ccc2c(C3C(=O)c4ccccc4C3=O)nccc2c1`, the activity change, negative = inhibition was -108% (active).

In the case of `CN(Cc1ccn[nH]1)C(=O)c1coc(COc2cccc(F)c2F)n1`, the activity change, negative = inhibition was 6.91%.

For the compound `O=C1NCCc2[nH]c(-c3ccncc3)cc21`, the activity change, negative = inhibition is -85.6% (active).

With `CCCCCc1ccc(C#Cc2ccc(OC(F)F)cc2)cc1`, the activity change, negative = inhibition was 5.21%.

In the case of `COc1ccc2c(c1)NC1(CCN(S(=O)(=O)c3ccc(F)c(Cl)c3)CC1)c1cccn1-2`, the activity change, negative = inhibition was 11.3%.

Take `COCC(=O)Nc1ccc(-c2nc(Cn3nc(C)cc3C)c(C)o2)cc1`: the activity change, negative = inhibition was -41.3%.

For the compound `N#Cc1cccc(-c2ccc3c(c2)[C@H]2[C@H](CCN2S(=O)(=O)c2ccc(F)cc2)[C@@H](CO)N3)c1`, the activity change, negative = inhibition is -42.4%.

`CCCc1ccc(N2C(=O)C3CCC(C)CC3C2=O)cc1` (stereo unspecified): the activity change, negative = inhibition is 7.51%.

In the case of `Cc1ccccc1-c1nc2ccc(-n3cnnc3)cc2o1`, the activity change, negative = inhibition is -95.3% (active).

For `O=C(CC1CC1)N1CC[C@@H]2[C@H](CO)Nc3ccc(-c4ccc(F)cc4)cc3[C@@H]21`, the activity change, negative = inhibition was -30.6%.

Take `Cc1ccc2c(c1C)-n1cccc1C1(CCN(S(=O)(=O)c3ccc(C4CCCCC4)cc3)CC1)N2`: the activity change, negative = inhibition was 30.2%.

`Cc1cccc(C(=O)N2CCC3(CC2)CC(CC(=O)NCC2CC2)c2ccccc2O3)n1` (stereo unspecified): the activity change, negative = inhibition was 0.492%.

For the compound `CCS(=O)(=O)N1CCC2(CC1)CN(S(=O)(=O)c1ccc(C)cc1)[C@H](CO)c1[nH]c3cc(OC)ccc3c12`, the activity change, negative = inhibition is 268%.

The values are drawn from PubChem BioAssay AID1259416 (Broad Institute, 2018).
